# ChEMBL document CHEMBL1961873, “Compounds: GSK PKIS; Assays: Nanosyn kinase panel” (2012)
# What was measured:
# [1] = molecular target: Serine/threonine-protein kinase pim-2 (Homo sapiens) (UniProt Q9P1W9); conditions: at 1 µM;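 also: each value is a mean of the inhibition measurements against the kinase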
# [2] = molecular target: Serine/threonine-protein kinase pim-3 (Homo sapiens) (UniProt Q86V86); conditions: at 0.1 µM
# [3] = molecular target: Serine/threonine-protein kinase pim-3 (Homo sapiens) (UniProt Q86V86); conditions: at 1 µM
# [4] = molecular target: T1, MAP kinase-activated protein kinase 5 (Homo sapiens) (UniProt Q8IW41); conditions: at 0.1 µM
# T1 sequence (whole entry): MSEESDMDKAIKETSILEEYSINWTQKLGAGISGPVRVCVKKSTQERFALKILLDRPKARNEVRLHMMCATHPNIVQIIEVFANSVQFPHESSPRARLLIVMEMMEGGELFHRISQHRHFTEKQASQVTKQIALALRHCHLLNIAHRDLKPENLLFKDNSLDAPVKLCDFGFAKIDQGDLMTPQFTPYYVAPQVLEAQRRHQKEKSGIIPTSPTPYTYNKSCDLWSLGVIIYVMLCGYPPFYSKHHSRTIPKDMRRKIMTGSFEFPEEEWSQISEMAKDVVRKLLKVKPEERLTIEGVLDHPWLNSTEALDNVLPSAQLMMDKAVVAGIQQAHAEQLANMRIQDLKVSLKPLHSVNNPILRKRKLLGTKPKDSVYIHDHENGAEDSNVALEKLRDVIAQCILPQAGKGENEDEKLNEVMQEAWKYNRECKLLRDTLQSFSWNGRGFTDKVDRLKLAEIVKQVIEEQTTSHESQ
# [5] = molecular target: T1, MAP kinase-activated protein kinase 5 (Homo sapiens); conditions: at 1 µM
# [6] = molecular target: Serine/threonine-protein kinase SIK1 (Homo sapiens) (UniProt P57059); conditions: at 0.1 µM
# Sequence of Serine/threonine-protein kinase SIK1 (Homo sapiens) (P57059 whole entry): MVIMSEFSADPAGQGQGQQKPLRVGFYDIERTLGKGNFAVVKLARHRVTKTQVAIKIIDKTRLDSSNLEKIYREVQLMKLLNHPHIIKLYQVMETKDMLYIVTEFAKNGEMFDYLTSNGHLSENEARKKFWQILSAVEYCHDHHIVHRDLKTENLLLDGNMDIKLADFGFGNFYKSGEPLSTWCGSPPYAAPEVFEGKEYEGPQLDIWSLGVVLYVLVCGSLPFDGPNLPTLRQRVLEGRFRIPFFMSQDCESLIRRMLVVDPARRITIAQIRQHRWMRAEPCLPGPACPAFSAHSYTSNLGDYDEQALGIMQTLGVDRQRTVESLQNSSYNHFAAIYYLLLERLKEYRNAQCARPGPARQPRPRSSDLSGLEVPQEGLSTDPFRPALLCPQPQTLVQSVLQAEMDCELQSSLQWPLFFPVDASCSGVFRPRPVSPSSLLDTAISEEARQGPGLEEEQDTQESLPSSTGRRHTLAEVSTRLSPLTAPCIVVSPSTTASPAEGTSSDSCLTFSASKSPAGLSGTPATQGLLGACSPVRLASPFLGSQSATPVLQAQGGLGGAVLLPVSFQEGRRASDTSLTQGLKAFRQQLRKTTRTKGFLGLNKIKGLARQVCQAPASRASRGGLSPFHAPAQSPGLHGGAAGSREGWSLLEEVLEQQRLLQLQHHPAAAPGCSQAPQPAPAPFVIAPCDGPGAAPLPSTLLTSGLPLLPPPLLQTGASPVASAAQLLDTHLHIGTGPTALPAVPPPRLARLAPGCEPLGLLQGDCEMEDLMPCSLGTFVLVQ
# [7] = molecular target: Serine/threonine-protein kinase SIK1 (Homo sapiens) (UniProt P57059); conditions: at 1 µM
# [8] = molecular target: Serine/threonine-protein kinase SIK2 (Homo sapiens) (UniProt Q9H0K1); conditions: at 0.1 µM
# Sequence of Serine/threonine-protein kinase SIK2 (Homo sapiens) (Q9H0K1 whole entry, looked up): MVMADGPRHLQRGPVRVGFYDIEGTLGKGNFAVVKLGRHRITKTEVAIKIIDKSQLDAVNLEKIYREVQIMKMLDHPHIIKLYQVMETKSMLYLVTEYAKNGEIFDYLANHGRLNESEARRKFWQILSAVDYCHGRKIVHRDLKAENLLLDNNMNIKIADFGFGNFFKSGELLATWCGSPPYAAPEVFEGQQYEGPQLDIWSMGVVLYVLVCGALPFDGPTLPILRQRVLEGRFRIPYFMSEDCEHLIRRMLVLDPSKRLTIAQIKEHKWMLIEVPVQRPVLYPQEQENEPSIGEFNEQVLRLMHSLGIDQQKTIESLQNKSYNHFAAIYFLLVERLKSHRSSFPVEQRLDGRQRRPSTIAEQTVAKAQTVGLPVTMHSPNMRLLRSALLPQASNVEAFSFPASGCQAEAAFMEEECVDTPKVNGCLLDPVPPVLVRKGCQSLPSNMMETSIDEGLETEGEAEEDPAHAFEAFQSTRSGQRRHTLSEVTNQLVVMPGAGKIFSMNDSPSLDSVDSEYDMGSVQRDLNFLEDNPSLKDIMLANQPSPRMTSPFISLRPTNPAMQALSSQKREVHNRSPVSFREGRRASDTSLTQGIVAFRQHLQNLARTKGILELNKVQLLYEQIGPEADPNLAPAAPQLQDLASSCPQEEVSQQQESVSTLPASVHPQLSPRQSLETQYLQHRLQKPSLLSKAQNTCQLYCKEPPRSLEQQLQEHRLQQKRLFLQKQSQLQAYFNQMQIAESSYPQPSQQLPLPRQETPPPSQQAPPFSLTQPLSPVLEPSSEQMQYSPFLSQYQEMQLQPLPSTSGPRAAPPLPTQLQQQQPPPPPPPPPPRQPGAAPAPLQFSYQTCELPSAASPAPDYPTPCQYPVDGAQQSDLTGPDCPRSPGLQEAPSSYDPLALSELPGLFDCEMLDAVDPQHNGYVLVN
# [9] = molecular target: Serine/threonine-protein kinase SIK2 (Homo sapiens) (UniProt Q9H0K1); conditions: at 1 µM
# [10] = molecular target: T2, Serine/threonine-protein kinase TBK1 (Homo sapiens) (UniProt Q9UHD2); conditions: at 0.1 µM
# T2 sequence (whole entry): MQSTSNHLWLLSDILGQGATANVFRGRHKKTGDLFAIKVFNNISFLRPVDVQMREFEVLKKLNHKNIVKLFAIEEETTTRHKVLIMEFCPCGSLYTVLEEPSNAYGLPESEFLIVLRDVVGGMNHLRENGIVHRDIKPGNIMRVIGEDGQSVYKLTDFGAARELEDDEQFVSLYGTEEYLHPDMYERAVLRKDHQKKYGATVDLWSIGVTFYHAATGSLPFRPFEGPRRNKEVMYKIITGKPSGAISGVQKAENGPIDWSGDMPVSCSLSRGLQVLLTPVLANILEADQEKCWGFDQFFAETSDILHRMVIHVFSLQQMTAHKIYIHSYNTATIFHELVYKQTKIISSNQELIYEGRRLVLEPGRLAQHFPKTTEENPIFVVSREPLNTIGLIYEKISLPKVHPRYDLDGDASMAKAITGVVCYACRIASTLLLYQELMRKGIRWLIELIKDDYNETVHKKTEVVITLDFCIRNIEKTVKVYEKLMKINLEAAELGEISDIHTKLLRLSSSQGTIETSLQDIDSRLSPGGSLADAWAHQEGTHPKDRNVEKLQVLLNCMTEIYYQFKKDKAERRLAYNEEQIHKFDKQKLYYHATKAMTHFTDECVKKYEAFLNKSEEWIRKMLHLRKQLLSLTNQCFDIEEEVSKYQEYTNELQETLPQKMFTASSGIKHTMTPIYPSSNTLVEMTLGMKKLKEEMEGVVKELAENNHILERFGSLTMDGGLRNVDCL
# [11] = molecular target: T2, Serine/threonine-protein kinase TBK1 (Homo sapiens); conditions: at 1 µM
# [12] = molecular target: T3, Testis-specific serine/threonine-protein kinase 1 (Homo sapiens) (UniProt Q9BXA7); conditions: at 0.1 µM
# T3 sequence (whole entry): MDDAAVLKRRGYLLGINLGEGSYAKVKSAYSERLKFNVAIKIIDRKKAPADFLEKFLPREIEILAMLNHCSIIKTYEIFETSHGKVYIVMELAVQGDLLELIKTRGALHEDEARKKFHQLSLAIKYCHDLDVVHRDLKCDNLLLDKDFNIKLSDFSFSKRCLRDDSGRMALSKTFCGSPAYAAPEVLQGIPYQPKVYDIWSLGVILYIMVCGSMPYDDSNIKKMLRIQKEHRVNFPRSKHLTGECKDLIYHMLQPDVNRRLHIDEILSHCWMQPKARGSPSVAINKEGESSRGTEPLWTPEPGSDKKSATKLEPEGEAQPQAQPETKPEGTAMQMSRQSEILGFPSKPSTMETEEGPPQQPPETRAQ
# [13] = molecular target: T3, Testis-specific serine/threonine-protein kinase 1 (Homo sapiens); conditions: at 1 µM
# [14] = molecular target: T4, Testis-specific serine/threonine-protein kinase 2 (Homo sapiens) (UniProt Q96PF2); conditions: at 0.1 µM
# T4 sequence (whole entry): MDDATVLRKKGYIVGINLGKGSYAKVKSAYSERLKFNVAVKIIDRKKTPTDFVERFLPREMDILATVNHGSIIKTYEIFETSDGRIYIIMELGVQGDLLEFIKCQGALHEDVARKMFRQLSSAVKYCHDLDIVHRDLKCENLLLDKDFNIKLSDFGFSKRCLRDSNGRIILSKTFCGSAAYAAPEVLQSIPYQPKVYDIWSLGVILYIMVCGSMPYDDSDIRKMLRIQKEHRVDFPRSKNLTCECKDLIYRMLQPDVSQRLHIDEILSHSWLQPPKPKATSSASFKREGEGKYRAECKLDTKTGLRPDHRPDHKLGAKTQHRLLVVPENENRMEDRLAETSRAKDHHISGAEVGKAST
# [15] = molecular target: T4, Testis-specific serine/threonine-protein kinase 2 (Homo sapiens); conditions: at 1 µM
# [16] = molecular target: Casein kinase I isoform alpha (Homo sapiens) (UniProt P48729); conditions: at 0.1 µM
# Sequence of Casein kinase I isoform alpha (Homo sapiens) (P48729 2-337 limits assumed): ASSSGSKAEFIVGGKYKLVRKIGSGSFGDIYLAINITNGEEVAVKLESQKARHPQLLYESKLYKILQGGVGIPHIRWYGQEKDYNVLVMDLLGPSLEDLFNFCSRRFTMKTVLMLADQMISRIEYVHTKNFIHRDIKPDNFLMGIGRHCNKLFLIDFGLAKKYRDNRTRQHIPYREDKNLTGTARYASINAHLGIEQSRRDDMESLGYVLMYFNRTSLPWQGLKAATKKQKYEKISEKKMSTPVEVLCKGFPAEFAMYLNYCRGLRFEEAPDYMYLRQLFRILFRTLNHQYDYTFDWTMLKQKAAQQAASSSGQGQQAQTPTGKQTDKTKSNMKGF
# [17] = molecular target: Casein kinase I isoform alpha (Homo sapiens) (UniProt P48729); conditions: at 1 µM
# [18] = molecular target: Casein kinase I isoform gamma-1 (Homo sapiens) (UniProt Q9HCP0); conditions: at 0.1 µM
# Sequence of Casein kinase I isoform gamma-1 (Homo sapiens) (Q9HCP0 whole entry, looked up, canonical isoform): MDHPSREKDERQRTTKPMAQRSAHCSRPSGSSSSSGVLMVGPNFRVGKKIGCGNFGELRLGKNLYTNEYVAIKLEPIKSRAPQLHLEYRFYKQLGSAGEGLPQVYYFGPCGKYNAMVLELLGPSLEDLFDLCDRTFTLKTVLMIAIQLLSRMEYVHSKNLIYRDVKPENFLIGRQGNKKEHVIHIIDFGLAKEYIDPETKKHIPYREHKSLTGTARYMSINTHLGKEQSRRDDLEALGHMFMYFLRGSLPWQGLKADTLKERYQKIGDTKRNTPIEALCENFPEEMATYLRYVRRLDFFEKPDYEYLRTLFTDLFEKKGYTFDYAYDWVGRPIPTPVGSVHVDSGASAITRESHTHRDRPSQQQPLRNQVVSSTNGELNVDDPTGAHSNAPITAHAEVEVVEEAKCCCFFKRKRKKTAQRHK
# [19] = molecular target: Casein kinase I isoform gamma-1 (Homo sapiens) (UniProt Q9HCP0); conditions: at 1 µM
# [20] = molecular target: Casein kinase I isoform gamma-2 (Homo sapiens) (UniProt P78368); conditions: at 0.1 µM;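 also: values are mean inhibition figures reported as part of the GSK PKIS dataset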
# Sequence of Casein kinase I isoform gamma-2 (Homo sapiens) (P78368 whole entry, looked up, canonical isoform): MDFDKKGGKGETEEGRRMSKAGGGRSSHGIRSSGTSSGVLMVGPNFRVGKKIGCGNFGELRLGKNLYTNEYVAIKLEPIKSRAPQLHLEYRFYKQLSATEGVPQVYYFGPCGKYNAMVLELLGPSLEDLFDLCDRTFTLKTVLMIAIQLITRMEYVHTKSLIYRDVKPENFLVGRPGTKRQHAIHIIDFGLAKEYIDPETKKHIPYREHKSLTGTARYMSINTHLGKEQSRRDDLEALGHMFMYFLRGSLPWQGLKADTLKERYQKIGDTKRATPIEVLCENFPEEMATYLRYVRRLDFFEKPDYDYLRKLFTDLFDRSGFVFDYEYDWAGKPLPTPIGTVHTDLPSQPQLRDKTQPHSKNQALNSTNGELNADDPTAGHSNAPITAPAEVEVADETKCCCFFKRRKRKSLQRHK
# Sequence of Serine/threonine-protein kinase pim-2 (Homo sapiens) (Q9P1W9 whole entry, looked up): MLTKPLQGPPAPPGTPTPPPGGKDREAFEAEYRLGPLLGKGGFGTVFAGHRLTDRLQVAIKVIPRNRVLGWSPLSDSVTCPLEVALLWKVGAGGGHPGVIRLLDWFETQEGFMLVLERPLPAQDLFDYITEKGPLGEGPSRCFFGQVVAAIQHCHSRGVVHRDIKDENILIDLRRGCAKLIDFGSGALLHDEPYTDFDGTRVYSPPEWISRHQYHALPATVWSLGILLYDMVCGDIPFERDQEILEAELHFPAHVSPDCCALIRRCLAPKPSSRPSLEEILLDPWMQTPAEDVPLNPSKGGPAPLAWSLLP
SMILES,inhibition [1] [%],inhibition [2] [%],inhibition [3] [%],inhibition [4] [%],inhibition [5] [%],inhibition [6] [%],inhibition [7] [%],inhibition [8] [%],inhibition [9] [%],inhibition [10] [%],inhibition [11] [%],inhibition [12] [%],inhibition [13] [%],inhibition [14] [%],inhibition [15] [%],inhibition [16] [%],inhibition [17] [%],inhibition [18] [%],inhibition [19] [%],inhibition [20] [%]
NS(=O)(=O)c1ccc(N/N=C2\C(=O)Nc3ccc(-c4cnco4)cc32)cc1,24.5,1.42,15.5,1.08,3.26,1.71,14.3,-1.16,7.34,7.17,38.4,2.73,12.4,0.01,1.76,0.46,3.06,-2.5,-1.7,-2.15
CCC(=O)Nc1ccc(C)c(-c2ccc(C(=O)NCC3CC3)cc2)c1,0.38,0.17,0.73,0.96,0.76,4.61,5.28,4.06,6.63,2.36,2.69,3.66,3.59,1.6,1.74,2.53,3.41,2.54,3,2.3
COc1cc(Nc2ncc3c(C)nc(-c4cccc(C(F)(F)F)c4)n3n2)cc(OC)c1OC,3.02,3.42,6.73,1.19,2.92,3.9,15.9,10.9,13.5,1.64,25.5,4.46,9.14,4.53,3.7,7.78,6.02,2.94,4.47,2.07
N#Cc1ccc(Oc2nccc(-c3c(-c4ccc(F)cc4)ncn3C3CCNCC3)n2)cc1,0.58,0.29,0.8,1.34,1.48,5.1,7.69,2.82,9.93,1.69,3.03,3.77,4.18,1.71,4.59,4.15,10.1,3.79,5.9,3.52
Cc1nnc(-c2ccc(C)c(-c3ccc(C(=O)NCc4ccc(Cl)cc4)cc3)c2)o1,-2.67,0.64,0.96,1.56,2.59,1.09,7.21,5.11,11.4,1.16,3.88,4.06,4.33,1.65,3.27,2.79,4.63,0.71,2.06,-1.05
